# Measurements from the supplement of paper PMC10338343.
# ± gives the standard deviation.
# System: MILI (PIWIL2) piRISC loaded with L1MC piRNA (26 nt)
# Test: pre-steady-state target cleavage rate (min^-1); guide: L1MC piRNA 5'p-UAACUAAAUACUAUGCAAGCUGUAGG; MIWI and MILI are mouse PIWI proteins and EfPiwi is from a freshwater sponge; tags in brackets are library labels; higher = faster piRNA-guided slicing of the target
# Conditions: auxiliary factor: none (no GTSF1)
# Summary of the method: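 The pre-steady-state cleavage rate was calculated from a burst-and-steady-state fit. Data came from Cleave-'n-Seq, in which […] transcribed, DNA-blocked target RNA library was mixed with 1 nM active affinity-purified piRISC carrying one synthetic guide, with or without 500 nM GTSF1 partner protein, in HEPES–potassium acetate buffer at 33 °C for 0–8 or 0–960 min. Uncleaved targets were sequenced and normalised to depth and to weakly complementary targets, three trials were pooled, and k3 was capped at 0.0001 min^-1.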
# 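Also: 1 nM active piRISC with 0.1 nM target library at 33 °C single turnover.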
row,Sequence,pre-steady-state target cleavage rate
1,UCCUGGAUGUCGAACGUUAGAUUUUAGUUA,< 0.0001
2,UCCUGGAUGUCGAACCAUGAGUAUUUAGUUA,< 0.0001
3,UCCUGGAUGUCCUUGCAAAGAAUUUAGUUA,0.00283 ± 0.0026
4,UCCUGGAUGUCGAAGCAUAGUAUUAUCUUA,< 0.0001
5,UCCUGGAUGUCGAACGUAUUUAUUUAGUUA,< 0.0001
6,UCCUGGAUGUCGAACGUAAGUAUUUUGUUA,< 0.0001
